This note sets out measurements from PubChem BioAssay (Tox21).

Experiment [1] is described as follows: qHTS assay to identify small molecule antagonists of the glucocorticoid receptor (GR) signaling pathway - cell viability counter screen (AID 720693). Further: nearly all actives have a fitted effect of over 55% in size. Further: potency means the concentration at half of the fitted maximal effect.
Experiment [2] in a line: qHTS assay for identifying genotoxic compounds that show differential cytotoxicity against isogenic chicken DT40 cell lines with known DNA damage response pathways - wild type cell line (AID 743012). Further: potency means the concentration at half of the fitted maximal effect; nearly all actives have a fitted effect of over 60% in size. The essentials: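 Wild type DT40, 300 cells/well, ~0.5 h settle at 37 C/5% CO2; compounds in DMSO added by pintool; 40 h at 37 C/5% CO2; CellTiter-Glo, 30 min RT; luminescence.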
On the technique in general: qHTS replaces the single test concentration by a dilution series.

The nature of experiment [3]: qHTS assay for identifying genotoxic compounds that show differential cytotoxicity against isogenic chicken DT40 cell lines with known DNA damage response pathways - Rev3 mutant cell line (AID 743014). Further: potency means the concentration at half of the fitted maximal effect; nearly all actives have a fitted effect of over 55% in size.
The nature of experiment [4]: qHTS assay to identify small molecule antagonists of the androgen receptor (AR) signaling pathway - cell viability counter screen (AID 743033; further: nearly all actives have a fitted effect of over 45% in size; further: potency means the concentration at half of the fitted maximal effect).
The target in experiment [5] is Androgen receptor (Homo sapiens) (UniProt P10275). Nature of the experiment: qHTS assay to identify small molecule agonists of the androgen receptor (AR) signaling pathway using the MDA cell line (AID 743040; further: on the % scale 0 is the no-effect control and ±100 the full control effect; nearly all actives have a fitted effect of over 20% in size). In a few lines:
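Human breast carcinoma MDA-kb2 reporter cells (MMTV-luc, AR/GR elements) were treated for 16 h at 37C in 0% CO2 following a 5 h settling period. Signal was quantified by ONE-Glo luminescence.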

The nature of experiment [6]: qHTS assay to identify small molecule antagonists of the androgen receptor (AR) signaling pathway using the MDA cell line - cell viability counter screen (AID 743041; further: nearly all actives have a fitted effect of over 45% in size; further: potency means the concentration at half of the fitted maximal effect). In a few lines: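 Same-well cytotoxicity was assessed by CellTiter-Fluor in MDA-kb2 AR-luc cells after 16 h of compound treatment under R1881 agonism.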
Experiment [7] deals with Androgen receptor (Homo sapiens) (UniProt P10275). Nature of the experiment: qHTS assay to identify small molecule antagonists of the androgen receptor (AR) signaling pathway using the MDA cell line (AID 743042; further: nearly all actives have a fitted effect of over 55% in size; further: potency means the concentration at half of the fitted maximal effect). In a few lines:
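MDA-kb2 breast carcinoma cells carrying MMTV-luciferase (AR/GR responsive) were co-treated with compounds and the agonist R1881 for 16 h at 37C. Inhibition read as ONE-Glo luminescence; CellTiter-Fluor fluorescence measured in parallel for cytotoxicity.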

Experiment [8] in a line: qHTS assay to identify small molecule antagonists of the thyroid receptor (TR) signaling pathway - cell viability counter screen (AID 743064). Further: nearly all actives have a fitted effect of over 50% in size. Further: potency means the concentration at half of the fitted maximal effect. The essentials:
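Fluorescence from CellTiter-Fluor, added after 23.5 h exposure at 37 °C, reported viability of GH3.TRE-Luc cells co-treated with compound and 1 nM T3. Measured in the same wells as the luciferase TR readout.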

The nature of experiment [9]: qHTS assay to identify small molecule antagonists of the thyroid receptor (TR) signaling pathway (AID 743065). Further: potency means the concentration at half of the fitted maximal effect; nearly all actives have a fitted effect of over 55% in size. In a few lines:
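GH3.TRE-Luc rat pituitary cells (two TREs driving luciferase) were dosed with compound, then stimulated with 1 nM T3 (final) for 23.5 h at 37 C. ONE-Glo luminescence was the read-out, with CellTiter-Fluor fluorescence as the cytotoxicity counter-screen.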

Experiment [10] deals with Estrogen receptor (Homo sapiens) (UniProt P03372). Nature of the experiment: qHTS assay to identify small molecule antagonists of the estrogen receptor alpha (ER-alpha) signaling pathway (AID 743069; active means well fitted curve in the direction sought with a large enough effect in the signal ratio in the repeat runs, not every such curve was filed as active; inconclusive means weak or mixed curves, or effect the other way; inactive means no such curve, though single readings can be large or run the other way; the % refers to the signal ratio; further: potency means the concentration at half of the fitted maximal effect). In a few lines: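 Reporter cells (ER-alpha-bla, HEK293 background) are conditioned overnight in stripped-serum medium (2% charcoal-stripped FBS). Compound and 17beta-estradiol exposure runs 18 hr at 37C, 5% CO2.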

Experiment [11] in a line: qHTS assay to identify small molecule antagonists of the estrogen receptor alpha (ER-alpha) signaling pathway - cell viability counter screen (AID 743074; calls by dose curve;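 further: HEK293 cells carrying ER-alpha-UAS-bla reporter stimulated with 17beta-estradiol; nearly all actives have a fitted effect of over 45% in size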; further: potency means the concentration at half of the fitted maximal effect).
Experiment [12] in a line: qHTS assay to identify small molecule antagonists of the estrogen receptor alpha (ER-alpha) signaling pathway using the BG1 cell line (AID 743080; calls by dose curve;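 further: BG1 cells stimulated with 17beta-estradiol alongside compound; nearly all actives have a fitted effect of over 25% in size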; further: potency means the concentration at half of the fitted maximal effect). The essentials: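 Seeding, 24 h rest, compound transfer from DMSO, 17beta-estradiol addition, 21.5 h incubation, CellTiter-Fluor (30 min, 37 C), then ONE-Glo (30 min, room temperature): this sequence was run on BG1-Luc-4E2 reporter cells.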

Experiment [13] can be described thus: qHTS assay to identify small molecule antagonists of the estrogen receptor alpha (ER-alpha) signaling pathway using the BG1 cell line - cell viability counter screen (AID 743081).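 Further: compound given together with 17beta-estradiol as the ER stimulus; nearly all actives have a fitted effect of over 45% in size.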 Further: potency means the concentration at half of the fitted maximal effect.
Another experiment has as its target Aromatase (Homo sapiens) (UniProt P11511). Put plainly: qHTS assay to identify aromatase inhibitors (AID 743083). Further: nearly all actives have a fitted effect of over 55% in size. Further: potency means the concentration at half of the fitted maximal effect.
Experiment [14] deals with thyroid hormone receptor (rat, GH3 cells). Put plainly: qHTS assay to identify small molecule agonists of the thyroid receptor (TR) signaling pathway (AID 743066; calls by dose curve; further: on the % scale 0 is the no-effect control and ±100 the full control effect).
In experiment [15] the target is Estrogen receptor (Homo sapiens) (UniProt P03372). Nature of the experiment: qHTS assay to identify small molecule agonists of the estrogen receptor alpha (ER-alpha) signaling pathway (AID 743075; calls by dose curve;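 further: HEK293 GripTite cells with ER-alpha and UAS-driven beta-lactamase reporter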; further: potency means the concentration at half of the fitted maximal effect; on activation: on the % scale 0 is the no-effect control and ±100 the full control effect). The conditions noted are these: HEK293 ER-alpha-UAS-bla, beta-lactamase FRET ratio, 18 h; activation: at 70.1 µM (top of the series).
Experiment [16] can be described thus: qHTS assay for identifying genotoxic compounds that show differential cytotoxicity against isogenic chicken DT40 cell lines with known DNA damage response pathways - Rad54/Ku70 mutant cell line (AID 743015). Further: potency means the concentration at half of the fitted maximal effect; nearly all actives have a fitted effect of over 60% in size.
The target of experiment [17] is Estrogen receptor (Homo sapiens) (UniProt P03372). Put plainly: qHTS assay to identify small molecule agonists of the estrogen receptor alpha (ER-alpha) signaling pathway using the BG1 cell line (AID 743079). Further: nearly all actives have a fitted effect of over 20% in size. Further: potency means the concentration at half of the fitted maximal effect. On activation: on the % scale 0 is the no-effect control and ±100 the full control effect. The conditions noted are these: BG1Luc4E2 cells, ERE-luciferase agonist, 22 h.

“And” between values parts separate entries of the source, which are not always exact repeats. Identical values can stand only once. Where a structure was tested more than once in an assay, its records may differ in their call. The source made the active and inactive calls. Unless noted, the call rests on the fitted dose curve; in most records, active means well fitted curve in the direction sought with a large enough effect in the repeat runs; inconclusive means weak or mixed curves; inactive means no such curve, though single readings can be large; an effect the other way counts as inactive or inconclusive.

Chain of Aromatase (Homo sapiens) (P11511 whole entry, looked up): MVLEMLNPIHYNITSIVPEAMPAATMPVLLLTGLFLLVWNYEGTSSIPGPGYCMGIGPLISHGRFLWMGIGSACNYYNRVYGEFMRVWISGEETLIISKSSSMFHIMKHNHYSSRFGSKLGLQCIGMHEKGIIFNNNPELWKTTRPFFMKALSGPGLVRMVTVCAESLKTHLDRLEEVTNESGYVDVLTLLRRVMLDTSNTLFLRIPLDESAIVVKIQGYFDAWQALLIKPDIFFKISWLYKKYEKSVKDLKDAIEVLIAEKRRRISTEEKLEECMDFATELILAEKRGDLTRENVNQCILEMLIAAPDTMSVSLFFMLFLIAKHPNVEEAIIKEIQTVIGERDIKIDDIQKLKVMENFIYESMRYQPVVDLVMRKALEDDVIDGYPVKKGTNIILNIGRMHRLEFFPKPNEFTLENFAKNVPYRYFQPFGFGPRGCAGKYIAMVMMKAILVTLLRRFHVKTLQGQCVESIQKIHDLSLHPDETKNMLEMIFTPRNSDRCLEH
Chain of Estrogen receptor (Homo sapiens) (P03372 whole entry, looked up): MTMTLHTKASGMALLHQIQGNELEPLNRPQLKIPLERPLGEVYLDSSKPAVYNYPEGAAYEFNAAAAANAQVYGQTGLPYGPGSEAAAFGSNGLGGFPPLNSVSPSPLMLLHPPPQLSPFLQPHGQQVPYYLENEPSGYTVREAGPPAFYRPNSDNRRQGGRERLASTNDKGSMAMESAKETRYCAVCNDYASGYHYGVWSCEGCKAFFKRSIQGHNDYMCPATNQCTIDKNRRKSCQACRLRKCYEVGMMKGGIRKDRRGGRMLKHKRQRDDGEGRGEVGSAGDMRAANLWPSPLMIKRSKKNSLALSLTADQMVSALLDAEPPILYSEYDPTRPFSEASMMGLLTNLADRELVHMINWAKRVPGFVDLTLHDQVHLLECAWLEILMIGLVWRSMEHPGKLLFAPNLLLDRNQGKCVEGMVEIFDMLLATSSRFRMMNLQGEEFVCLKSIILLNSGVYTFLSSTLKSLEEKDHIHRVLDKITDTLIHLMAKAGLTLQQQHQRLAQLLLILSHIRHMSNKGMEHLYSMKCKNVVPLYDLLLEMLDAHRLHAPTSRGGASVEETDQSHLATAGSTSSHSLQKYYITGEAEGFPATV
Chain of Androgen receptor (Homo sapiens) (P10275 whole entry, looked up): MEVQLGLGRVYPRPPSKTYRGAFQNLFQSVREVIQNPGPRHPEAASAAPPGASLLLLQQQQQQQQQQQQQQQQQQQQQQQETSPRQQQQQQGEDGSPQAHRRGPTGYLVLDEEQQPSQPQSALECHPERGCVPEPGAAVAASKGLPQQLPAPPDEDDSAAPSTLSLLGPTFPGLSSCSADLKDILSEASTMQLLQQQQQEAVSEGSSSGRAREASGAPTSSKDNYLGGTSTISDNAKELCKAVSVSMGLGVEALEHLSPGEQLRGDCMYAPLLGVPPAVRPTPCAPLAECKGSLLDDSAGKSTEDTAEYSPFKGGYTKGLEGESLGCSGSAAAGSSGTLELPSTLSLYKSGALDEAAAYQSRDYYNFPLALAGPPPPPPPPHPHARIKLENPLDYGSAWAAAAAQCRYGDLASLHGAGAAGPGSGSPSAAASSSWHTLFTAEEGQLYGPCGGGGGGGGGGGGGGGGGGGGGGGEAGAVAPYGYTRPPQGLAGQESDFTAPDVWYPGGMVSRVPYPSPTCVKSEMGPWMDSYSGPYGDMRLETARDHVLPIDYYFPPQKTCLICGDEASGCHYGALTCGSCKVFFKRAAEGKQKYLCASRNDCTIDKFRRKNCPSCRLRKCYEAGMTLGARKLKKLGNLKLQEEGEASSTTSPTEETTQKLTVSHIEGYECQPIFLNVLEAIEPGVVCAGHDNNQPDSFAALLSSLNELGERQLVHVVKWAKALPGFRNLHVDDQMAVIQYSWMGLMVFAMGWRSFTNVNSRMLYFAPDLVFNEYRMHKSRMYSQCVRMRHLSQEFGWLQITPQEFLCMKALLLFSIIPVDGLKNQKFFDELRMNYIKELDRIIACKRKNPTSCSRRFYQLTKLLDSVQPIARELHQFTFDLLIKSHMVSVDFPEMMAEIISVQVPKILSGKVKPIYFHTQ

`CCCCCCCCCCn1cc[n+](CCCCCCCCCC)c1C`: the Potency in experiment [1] was 13.8 µM (active); in experiment [2], 0.273 µM (active); in [3] it was 0.109 µM (active); in experiment [4] it was 4.37 µM (active); in experiment [6] it was 24.4 µM (active); in experiment [7] it was 2.17 µM (active). In addition, the Potency was 6.87 µM (active) in experiment [8]; 3.86 µM (active) in [9]; 61.7 µM [cytotoxic] (active) in experiment [10]; 19.5 µM (active) in experiment [11]; 8.64 µM (active) in experiment [12]; 48.6 µM (active) in [13]. In addition, the Potency with Aromatase (Homo sapiens) was 5.45 µM (active). Further, in [5], the Potency entry is “inactive”.

With `CC[C@H]1O[C@]2(CC[C@@H]1C)C[C@@H]1C[C@@H](C/C=C(\C)C[C@@H](C)/C=C/C=C3\CO[C@@H]4[C@H](O)C(C)=C[C@@H](C(=O)O1)[C@]34O)O2`, the Potency in experiment [1] is 13.7 µM (active); in [2], 6.06 µM (active); in experiment [3] it was 6.8 µM (active); in experiment [8], 6.06 µM (active); in [9] it was 5.4 µM (active); in experiment [11] it was 43.3 µM (active). For the same compound, the Potency is 60.6 µM (active) in experiment [13] and 30.4 µM (active) with Aromatase (Homo sapiens). In addition, in experiment [4], the Potency entry is “inactive”.

For the compound `COc1ccc(CN2CCN(C(c3ccc(F)cc3)c3ccc(F)cc3)CC2)c(OC)c1OC`, the Potency result (in experiment [1]; with Aromatase (Homo sapiens)) was “inactive” in each case. The Potency in experiment [2] was 3.76 µM (active); in experiment [3], 5.96 µM (active); in experiment [4], 23.9 µM (active); in [8], 11.9 µM (active); in experiment [9], 13.3 µM (active); in experiment [11], 26.8 µM (active).

As for `CC(=O)N1CCN(c2ccc(OC[C@H]3CO[C@](Cn4ccnc4)(c4ccc(Cl)cc4Cl)O3)cc2)CC1`, the Potency entry (in [1]; in experiment [14]; in experiment [10]; in experiment [15]; in [13]; with Aromatase (Homo sapiens)) was “inactive” throughout. The Potency in experiment [2] was 10.6 µM (active) and 3.86 µM (active); in experiment [3], 23.7 µM (active) and 4.33 µM (active); in experiment [4], “inactive and 19.5 µM (active)”; in experiment [8], “inactive and 21.7 µM (active)”; in experiment [9], 26.6 µM (active) and 15.4 µM (active); in experiment [11], “inactive and 43.6 µM (active)”. For the same compound, in experiment [12], the Potency is 13.3 µM (active).

For the compound `Nc1c2ccccc2nc2ccccc12`, the Potency in experiment [1] was 16.9 µM (active) and 15.3 µM (active); in experiment [2], 2.11 µM (active) and 4.27 µM (active); in experiment [3] it was 2.66 µM (active) and 2.14 µM (active); in experiment [16], 944 nM (active) and 677 nM (active); in [17] it was 11.9 µM (active) and 677 nM (active); in the experiment with Aromatase (Homo sapiens), 18.8 µM (active) and 6.03 µM (active). In addition, the Potency result in [14] and in experiment [11] was “inactive” each time.

On to `Cc1nc(-c2ccc3c(c2)CCN(CCC2CCC(NC(=O)/C=C/c4ccc(F)cc4)CC2)CC3)no1` (stereo unspecified), for which the Potency entry in experiment [1], in experiment [5], in experiment [6], in experiment [7], in experiment [14] and in [11] was “inactive” throughout. Also, the Potency entry (in experiment [12]; in [13]; with Aromatase (Homo sapiens)) was “inactive” throughout. The Potency was 0.386 µM (active) in [2], 0.687 µM (active) in experiment [3], 10.9 µM (active) in experiment [8] and 9.79 µM [inconclusive] (active) in [15].

Regarding `CCN(CCC#N)c1ccc(N=Nc2c(Cl)cc([N+](=O)[O-])cc2Cl)cc1`, the Potency result in experiment [1], in experiment [14], in experiment [10], in experiment [11], in experiment [15] and in experiment [12] was “inactive” throughout. Also, the Potency result with Aromatase (Homo sapiens) was “inactive”. Further, the Potency in [2] is 13.7 µM (active); in [3] it was 10.9 µM (active); in experiment [16], 17.2 µM (active); in experiment [8], 24.3 µM (active); in experiment [9] it was 24.3 µM (active); in experiment [13], 27.3 µM (active). Further, the activation in experiment [17] (at 70.3 µM (top of the series)) was -0.554% (inactive).

Take `N=C1N=C(N)c2cc3ccccc3cc21`: the Potency in experiment [1] was 21.9 µM (active); in [2], 9.69 µM (active); in [3] it was 27.3 µM (active); in experiment [8] it was 12.9 µM (active); in [9], 13.7 µM (active); with Aromatase (Homo sapiens), 19.9 µM (active). In experiment [14], the Potency entry is “inactive”.
